Our source for the Percent Effect values is ChEMBL document CHEMBL3988442, “University of Dundee, Small-Polar-MMV Screening Library” (2021).

The target of experiment [1] is T1, Aspartate--tRNA(Asp/Asn) ligase (Mycobacterium tuberculosis (strain ATCC 25618 / H37Rv)) (UniProt P9WFW3). Also: in the data most compounds retested in dose-response had high values.
T1 sequence (whole entry): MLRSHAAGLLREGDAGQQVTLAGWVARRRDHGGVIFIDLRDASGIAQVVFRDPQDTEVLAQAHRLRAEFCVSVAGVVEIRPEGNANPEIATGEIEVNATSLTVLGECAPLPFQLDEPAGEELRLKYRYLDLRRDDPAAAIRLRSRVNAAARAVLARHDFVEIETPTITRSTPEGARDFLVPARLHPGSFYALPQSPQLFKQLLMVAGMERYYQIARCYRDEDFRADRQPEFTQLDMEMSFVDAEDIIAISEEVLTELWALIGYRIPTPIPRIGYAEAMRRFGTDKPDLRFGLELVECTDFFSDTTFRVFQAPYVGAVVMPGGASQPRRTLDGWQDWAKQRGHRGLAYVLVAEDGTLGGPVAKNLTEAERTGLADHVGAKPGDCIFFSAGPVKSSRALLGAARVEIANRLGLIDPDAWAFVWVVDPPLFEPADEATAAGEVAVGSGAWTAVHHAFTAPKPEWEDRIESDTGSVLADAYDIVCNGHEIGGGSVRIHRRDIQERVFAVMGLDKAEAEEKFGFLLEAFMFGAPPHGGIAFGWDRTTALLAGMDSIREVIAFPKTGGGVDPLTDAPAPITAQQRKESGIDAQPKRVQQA
Nature of the experiment: Assay for Asp RNA synthetase-1 from Mycobacterium tuberculosis. On the set-up: scale not given: direction of the effect not stated beside the values. The note with it: 30 µM. Type of experiment: functional.

Experiment [2] addresses Shiga toxin 2 (Escherichia coli O157:H7) (UniProt P09385+P09386). Put plainly: E. coli 0.157:H7 Shiga Toxin SOP - stx2 screening assay. Type of experiment: functional. Set-up: scale not given: direction of the effect not stated beside the values. The note with it: 30 µM.

For the compound `CC[C@H](C)[C@H](NC(=O)Cc1csc(-c2cccc(Cl)c2)n1)C(=O)O`, the Percent Effect in experiment [1] was 4.59%; in experiment [2], -17.1%.
In the same order, the values of `Cc1ccc(-c2cc(CNC(=O)N3CCOC(C)C3)on2)cc1` (centres undefined) are 0.699% and 9.22%.
With `CCn1nnc2c1C(COC)CN(Cc1ccsc1)C2` (centres undefined), the Percent Effect in experiment [1] was -1.23%; in experiment [2], -3.86%.
In the same order, the values of `Cc1nn(C(C)C)c(C)c1NC(=O)c1ccccc1` are 1.73% and -4.81%.
In the same order, the values of `NC(=O)c1cc(NC(=O)N2CCCCCC2)ccc1F` are 1.17% and -21.4%.
In the same order, the values of `CNC(=O)N1CCc2cc(C(=O)N(C)C)c(NCC3CC3)nc2CC1` are 1.99% and -3.46%.
Regarding `COc1ncccc1NC(=O)N(Cc1ccc(C)o1)C1CC1`, the Percent Effect in experiment [1] was -0.455%; in experiment [2], 12.1%.
In the same order, the values of `COCc1cn([C@@H]2c3ccccc3C3(CCNCC3)[C@H]2O)nn1` are 3.45% and 8.95%.
As to `Cc1ncc(-c2nc3cc(S(=O)(=O)N4CCCC4)ccc3n2C)cn1`, the values for the Percent Effect in experiment [1] and in experiment [2] were 6.27% and 0.802%, respectively.
In the case of `O=C1CC2(CCN(c3nncs3)C2)CN1c1ccccc1` (centres undefined), the Percent Effect is 2.1% in experiment [1] and -24.1% in experiment [2].
Regarding `COc1ccc(COCC(O)CNC(=O)c2cccnc2)cc1` (centres undefined), the figures for the Percent Effect in experiment [1] and in experiment [2] were -1.27% and -12.2%, respectively.
The matching figures for `CN1CCN(Cc2cscn2)CC(C(=O)N(C)C)C1` (centres undefined): -6.57% and -14.6%.
The matching figures for `CNc1nc2c(s1)C(c1cccc(F)c1F)CC(=O)N2` (centres undefined): 34.5% and 3.28%.
In the same order, the values of `O=C(Nc1cnccn1)[C@@H]1COC[C@H]2CN(C3CCCC3)C[C@H]21` are -5.7% and 18%.
As for `COCC1COCCC12CCN(CCc1ccccc1)CC2` (centres undefined), the values for the Percent Effect in experiment [1] and in experiment [2] were -6.15% and 2.07%, respectively.
Regarding `CCSCCC(=O)NS(=O)(=O)c1ccc2c(c1)OCCO2`, the Percent Effect in experiment [1] was -0.722%; in experiment [2] it was -25.1%.
The matching figures for `COCCC(=O)N1CCC2(COCc3cnc(N4CCOCC4)nc32)C1` (centres undefined): 1.66% and 9.32%.
